Shiga toxin inh: blocks Shiga toxin action in Vero cells; Vero cells, Shiga toxin protein synthesis inhibition reporter; inhibition, % at 38.7 µM; 290,000 compounds, 9.2% hits; in the data active = inhibition mostly above about 28%, no sharp cut-off; inactive = mostly below about 43%
Cycloheximide cs: counter-screen for Shiga toxin inhibitors: cycloheximide protein synthesis inhibition; cell reporter, cycloheximide protein synthesis inhibition counterscreen; max response, %; AID 2314; 300,000 compounds, 12% hits; in the data active = max response mostly above about 13%, no sharp cut-off; inactive = mostly below about 14%; note: read at 38.3 µM for the half of the compounds with a filed dose
Pf growth 96h: P. falciparum growth inhibition at 96 hours; P. falciparum luciferase reporter growth, 96 h; Potency, µM (titrated, usually from 28.7 µM), hits mostly inhibitors; 320,000 compounds, 6.9% hits; AID 504834
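Erythrocytes infected with luciferase-expressing P. falciparum were dispensed at 2% hematocrit and 0.05% parasitemia (final), then incubated with compounds 96 hours at 37 C in 5% CO2. Luminescence after detection reagent addition reported growth.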
FBPA Giardia inh: blocks Giardia fructose-bisphosphate aldolase activity; A8B2U2; purified Giardia FBPA; Potency, µM (highest dose often 59.6 µM), usual class: inhibitors; 290,000 compounds, 0.71% hits; note: nearly all actives have a fitted effect of over 55% in size
Target sequence (A8B2U2 whole entry, looked up): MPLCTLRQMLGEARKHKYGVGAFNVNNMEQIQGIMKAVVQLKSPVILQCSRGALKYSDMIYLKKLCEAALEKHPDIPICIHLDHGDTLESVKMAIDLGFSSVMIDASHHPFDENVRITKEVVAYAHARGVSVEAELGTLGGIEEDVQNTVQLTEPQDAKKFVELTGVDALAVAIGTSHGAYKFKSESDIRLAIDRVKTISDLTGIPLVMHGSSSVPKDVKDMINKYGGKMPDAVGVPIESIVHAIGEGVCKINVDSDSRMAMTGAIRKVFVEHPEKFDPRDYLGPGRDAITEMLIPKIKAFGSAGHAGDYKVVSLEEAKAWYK
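40 nM FBPA preincubated 10 min at RT with compound (up to 57.5 uM final), then substrate plus GAPDH/TPI/NAD/arsenate coupling and diaphorase/resazurin added. Fluorescence read after 20 min at RT, 525/598 nm.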
Pf growth 48h: inhibits P. falciparum growth in the first generation, 48 h; Potency, µM (titrated, usually from 28.7 µM), hits mostly inhibitors; AID 504832; P. falciparum luciferase growth in erythrocytes, 48 h; 310,000 compounds, 5.9% hits
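Cell-based growth assay: transgenic P. falciparum expressing firefly luciferase, cultured in red cells within RPMI 1640 containing 0.5% w/v Albumax, 24 mM bicarbonate and gentamycin. A drop in luciferase activity indicates inhibition.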
NS1 function inh: influenza NS1 inhibition. Potency, µM (top dose mostly 46.1 µM). 270,000 compounds, 0.4% hits. AID 2326; calls by dose curve; note: actives are rising curves; nearly all actives have a fitted effect of over 50% in size
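S. cerevisiae expressing influenza A NS1, grown in glucose, washed, then diluted 1:100 into pH 6.0 -URA galactose medium with 23 nl compound. Growth recovery read as OD600; NS1-free strain serves as control.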
Numbers stand for hits; - = inactive; ? = inconclusive; . = no result shown; [ ] = dose if it differs, or a comment. Rows were chosen to be rich in hits. Some 21% of all compounds tested hit in one or more screens of this group. Unless noted, calls come from the whole dose curve; as a rule, active = well fitted curve in the direction sought with a large enough effect; inconclusive = small, poorly fitted or top-dose-only effect, or another doubt; inactive = no such curve, though single readings can be large; an effect the other way counts as inactive or inconclusive.

SMILES	Shiga toxin inh	Cycloheximide cs	Pf growth 96h	FBPA Giardia inh	Pf growth 48h	NS1 function inh
CC(C)(C)C(=O)NC(c1ccc(Cl)cc1)[C@]1(C)C[C@H]1C1CCCCC1 (some centres not stated)	.	.	.	-	.	.
COC(=O)CCn1nnc(-c2ccc(C)cc2)n1	60	32	.	-	-	-
NS(=O)(=O)c1ccc(NC(=O)CSc2nc3ccccc3[nH]2)cc1	-	-	-	-	-	.
Cc1cc2oc(=O)cc(CN(C)Cc3cccc(F)c3)c2cc1Cl	-	-	-	-	-	-
Cc1ccc2nc(-c3sc4nc(C)ccc4c3N)[nH]c2c1	44	33	-	?	?	-
CCOC(=O)c1sc(N2C(=O)C(O)=C(C(=O)c3ccco3)C2c2cccc([N+](=O)[O-])c2)nc1C (configuration not stated)	-	-	-	.	-	?
Cn1c(C(=O)N2CCC(C(=O)N3CCOCC3)CC2)cc2sccc21	-	-	11.7µM	-	-	-
CC(C)(C)C(=O)Nc1sc(-c2ccccc2)cc1C(=O)O	112	41	-	-	-	-
N#Cc1nc(COc2cccc(Cl)c2)oc1NCc1ccco1	-	50	-	-	.	-
C(=N\N1CCN(Cc2cccc3ccccc23)CC1)/c1ccco1	-	-	-	-	.	-
CCOC(=O)c1c(C)[nH]c(C(=O)COC(=O)c2ccc(O)cc2)c1C	54.1	22.4	?	-	?	-
CCCn1cnc2sc(CC)cc2c1=O	52.4	29.9	-	-	-	-
c1ccc(-c2nc(C3CCCCC3)no2)cc1	45	28	-	-	-	?
COc1ccc(-c2nnc(OC)c3ccccc23)cc1	-	-	?	-	?	-
C=C(C)C(=O)/C=C/C=C/c1ccccc1	.	.	.	-	.	.
O=C(CC1C(=O)NCCN1C/C=C/c1ccccc1)NCCCC1CCCC1 (configuration not stated)	74.6	37.3	?	-	-	-
O=C(COc1ccccc1Cl)Nc1ccc(C(=O)O)cc1NC(=O)COc1ccccc1Cl	-	-	6.6µM	.	-	-
COc1cc(OC)cc(N2C(=O)CSCC2=O)c1	-	-	-	-	2.6µM	-
O=C(COc1coc(CN2CCN(c3ccccc3)CC2)cc1=O)Nc1ccc(F)cc1	.	.	-	.	?	.
CCOC(=O)c1c(OCC)[nH]c2c1cc(O)c1ccccc12	-	-	-	20µM	.	-
O=C(NCCCO)c1cc2ccccc2[nH]1	-	-	-	-	-	-
CC1(c2ccccc2)ON(c2ccccc2C(F)(F)F)C1=O (configuration not stated)	.	.	?	.	4.15µM	.
CCn1c(SCc2cccc(F)c2)nnc1-c1cccnc1	-	-	?	-	-	-
CCC(C)NC(=O)COc1ccc(OCc2ccccc2)cc1 (configuration not stated)	-	12	-	-	-	.
CCC1C(=O)C(CC)C(c2ccccc2)NC1c1ccccc1 (configuration not stated)	-	-	-	-	-	-
SMILES	Shiga toxin inh	Cycloheximide cs	Pf growth 96h	FBPA Giardia inh	Pf growth 48h	NS1 function inh
CC(=O)Nc1ccc(NC(=O)c2cc(=O)c3cc(C)c(C)cc3o2)cc1	-	-	?	-	.	-
COC(=O)c1cc(-c2ccc(Cl)cc2)n[nH]1	47	38	-	-	-	-
COc1ccc(C(=O)CSc2nc3ccccc3n2CC(=O)c2ccccc2)cc1	-	-	-	-	?	-
CCCOC1CCCN(C(=O)CCc2nnc(Cc3cccc(C)c3)o2)C1 (configuration not stated)	95	47	-	-	-	-
Cn1nccc1C(=O)Oc1cccc(/C=N/NC(=O)c2ccccc2O)c1	32.6	-	-	-	-	.
COc1cccc(NC(=O)COc2cc(O)c3c(c2)OC(C)(C)CC3=O)c1	-	23.9	-	-	-	-
CCCCCCC1/C(=N/O)CCC1C(=O)OC (configuration not stated)	-	-	-	-	-	-
OCC(O)C(O)[C@H](O[C@H]1OC(CO)C(O)C(O)C1O)[C@H](O)CO (some centres not stated)	.	.	.	-	.	.
CCOC(=O)C1CCN(S(=O)(=O)c2ccc(OC)c(C(=O)N3CCCCC3)c2)CC1	-	-	-	-	-	-
COC(=O)c1scc(C)c1NC(=O)c1ccc(Cl)cc1	-	-	-	-	-	-
O=C(NCSc1ccccc1)c1ccccc1	.	.	-	.	-	.
O=C(O)CC1(CC(=O)Nc2cccc(C(=O)O)c2)CCCC1	-	-	-	-	-	-
COc1ccc(OCCSc2nnnn2C2CCCCC2)cc1	-	-	.	-	-	-
COC(=O)CCCC(=O)N1CCCC(CCC(=O)NCc2ccc(F)c(F)c2)C1 (configuration not stated)	-	-	-	-	8.28µM	-
CN(C)c1nc(Oc2ccc(=O)[nH]n2)nc(N2CCOCC2)n1	-	-	-	-	?	-
COc1ccc(N2C(=O)N3[C@H](c4ccc(Cl)cc4)[C@@H]4C(=O)N(C5CCCCC5)C(=O)[C@@H]4[C@]3(Cc3ccc(Cl)cc3)C2=O)cc1	64	12	1.2µM	-	-	-
O=Cc1ccc(OC(=O)/C=C/c2ccccc2)cc1	25	34	-	-	?	-
N#Cc1cccc(NC(=O)N2CC3(CCN(C(=O)c4cccc(F)c4)CC3)C2)c1	.	.	.	-	.	.
O=C(O)c1cc2c(cn1)[nH]c1ccccc12	-	-	-	?	-	-
O=C(Cc1ccccc1)N/N=C/c1ccc[nH]1	-	-	-	-	-	-
COc1cc(CN2CCCC(C)C2)ccc1OCc1ccccc1 (configuration not stated)	36.2	16.6	-	-	-	-
CCNC(=S)N1CCN(C(c2ccccc2)c2ccccc2)CC1	-	-	8.28µM	-	13.1µM	-
Cc1ccc2[nH]c(C)cc(=O)c2c1	-	-	.	-	.	.
Cc1noc(C)c1C(=O)NCCc1ccc(Cl)cc1	-	-	.	-	-	-
O=c1[nH]c(-c2ccncc2)nc2ccccc12	-	-	7.4µM	-	-	-
C=CCOC(=O)c1[nH]c2c(c1C)C(=O)CC(c1cc(OC)c(OC)c(OC)c1)C2 (configuration not stated)	-	-	12µM	-	9.3µM	-
Clc1ccc(-c2nnc(-c3ccccc3Cl)o2)cc1	115	46	-	-	-	-
COc1ccccc1/C=C/C1(C(=O)NC2CCCC2)CC(=O)N1c1ccc(F)cc1 (configuration not stated)	-	-	-	-	10.4µM	-
O=C(Nc1ccc2ccccc2c1)c1cccc([N+](=O)[O-])c1	74	20	?	-	-	-

From PubChem BioAssay
